This is an account of results in PubChem BioAssay (NCI).

SMILES strings stand for the structures. This is part of a sample that, as a whole, favours compounds with a hit. Of some 83,000 tested, about 20% had one in any assay.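 Interpretation: 100, growth as untreated; towards 0, rising growth inhibition; 0, no net growth; 0 to -100, cell death. Compounds scoring below 10 were considered active.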 Unmarked numbers belong to inactive results. Active and inactive are the calls of the source.

Among the test systems are NCI-H23 lung; NCI-H226 lung; NCI-H322M lung; HOP-62 NSCLC; NCI-H460 lung; HOP-92 NSCLC; NCI-H522 lung; A549/ATCC NSCLC; 786-0 renal; COLO 205 colon; DU-145 prostate; K-562 leukemia; MALME-3M melanoma; MDA-MB-231 breast; SF-268 CNS; SF-295 CNS; SF-539 CNS; UACC-257 melanoma; M14 melanoma.
Holding throughout (assay): NCI-60 one-dose screen, 48 h (100 = growth as untreated, 0 = no growth, -100 = all killed)
Conditions in all cases: 10 µM unless noted

Turning to `COc1cnccc1-c1nc2ccc3[nH]ncc3c2c2c1CCCC2`, the growth in the assay on NCI-H23 lung was 67.1%; in the assay on NCI-H226 lung, 67%; in the assay with NCI-H322M lung, 67.1%; in the assay on HOP-62 NSCLC, 61%; with NCI-H460 lung, 44.7%; in the assay with HOP-92 NSCLC, 69.2%. For the same molecule, the growth was 30.6% in the assay on NCI-H522 lung; 47.6% with A549/ATCC NSCLC; 49% in the assay with 786-0 renal; 55.3% with COLO 205 colon; 62.7% in the assay with DU-145 prostate; 42.2% in the assay with K-562 leukemia. In addition, the growth was 73.8% in the assay on MALME-3M melanoma; 68.2% in the assay with MDA-MB-231 breast; 61.3% in the assay on SF-268 CNS; 60.5% in the assay on SF-295 CNS; 35.7% in the assay with SF-539 CNS; 87.5% with UACC-257 melanoma. Moreover, the growth in the assay with M14 melanoma is 46.3%.
As to `CC(C)(C)OC(=O)N1C/C(=C\c2ccoc2)C(=O)/C(=C/c2ccoc2)C1`, the growth is 99.1% with NCI-H23 lung; 98.3% in the assay on NCI-H226 lung; 87.7% in the assay on NCI-H322M lung; 93.9% with HOP-62 NSCLC; 107% in the assay with NCI-H460 lung; 100% in the assay with HOP-92 NSCLC. Moreover, the growth with NCI-H522 lung is 78.8%; in the assay on A549/ATCC NSCLC, 102%; in the assay on 786-0 renal it was 93.8%; in the assay with COLO 205 colon, 109%; in the assay on DU-145 prostate, 109%; with K-562 leukemia, 29.3%. The growth in the assay with MALME-3M melanoma is 92.6%; in the assay with MDA-MB-231 breast, 109%; in the assay with SF-268 CNS, 89.5%; in the assay with SF-295 CNS it was 103%; in the assay with SF-539 CNS, 106%; in the assay on UACC-257 melanoma, 95.9%. Further, in the assay with M14 melanoma, the growth was 94.2%.
For `COc1cc(/C=C2\C(=O)N(Cc3ccc(Cl)cc3)c3ccccc32)cc(OC)c1OC`, the growth with NCI-H23 lung is 34.4%; in the assay on NCI-H226 lung it was 46.7%; in the assay on NCI-H322M lung, 66.9%; in the assay on HOP-62 NSCLC, 55.9%; in the assay on NCI-H460 lung, 25.2%; in the assay on HOP-92 NSCLC, 44%. Further, the growth in the assay on NCI-H522 lung is 11.4%; in the assay on A549/ATCC NSCLC, 9.8% (active); in the assay with 786-0 renal, 32.7%; in the assay on COLO 205 colon, 48%; in the assay on DU-145 prostate, -39.1% (active); in the assay on K-562 leukemia, 8.83% (active). Besides, the growth in the assay on MALME-3M melanoma was 65.5%; in the assay on MDA-MB-231 breast it was 23.3%; in the assay on SF-268 CNS it was 10.9%; in the assay with SF-295 CNS, 40.9%; in the assay on SF-539 CNS, 23.3%; with UACC-257 melanoma it was 21.9%.
As to `CC(=O)OCC(=O)[C@@]1(O)CC[C@H]2[C@@H]3CC(=C(Br)Br)C4=CC(=O)CC[C@]4(C)[C@H]3C(=O)C[C@@]21C`, the growth is 88.6% in the assay with NCI-H23 lung; 92.1% in the assay on NCI-H226 lung; 88.5% with NCI-H322M lung; 71.9% with HOP-62 NSCLC; 103% with NCI-H460 lung; 87.3% with HOP-92 NSCLC. Besides, the growth in the assay on NCI-H522 lung was 66.6%; with A549/ATCC NSCLC it was 65.1%; in the assay on 786-0 renal, 85.1%; in the assay with COLO 205 colon it was 99.5%; in the assay on DU-145 prostate, 107%; in the assay with K-562 leukemia, 102%. In addition, the growth was 98.3% with MALME-3M melanoma; 86% with MDA-MB-231 breast; 89.8% in the assay with SF-268 CNS; 76.7% with SF-295 CNS; 98.4% in the assay on SF-539 CNS; 67.6% in the assay with UACC-257 melanoma. In the assay on M14 melanoma, the growth is 82.3%.
On to `CCN(CC)CCSCCCNc1c(C)cnc2cc(Cl)ccc12`, for which the growth is 89.8% in the assay on NCI-H23 lung; 100% in the assay with NCI-H226 lung; 90.8% in the assay with NCI-H322M lung; 85.2% in the assay with HOP-62 NSCLC; 96.8% with NCI-H460 lung; 81.6% with HOP-92 NSCLC. The growth in the assay on NCI-H522 lung is 102%; in the assay on A549/ATCC NSCLC it was 95.9%; with 786-0 renal, 82.7%; in the assay on COLO 205 colon it was 61.4%; with DU-145 prostate it was 88.2%; in the assay with K-562 leukemia, 5.33% (active). In addition, the growth in the assay with MALME-3M melanoma is 87%; in the assay with MDA-MB-231 breast, 61.9%; in the assay on SF-268 CNS, 81%; in the assay on SF-295 CNS it was 90.5%; with SF-539 CNS, 71%; in the assay with UACC-257 melanoma it was 113%.
In the case of `Clc1cc(Cl)cc(N2N=C(c3cccc(Nc4ccncc4)c3)CC2c2ccccc2)c1` (stereo not drawn), the growth with NCI-H23 lung was 82.8%; with NCI-H226 lung, 93.1%; with NCI-H322M lung, 78%; in the assay with HOP-62 NSCLC it was 43.6%; in the assay on NCI-H460 lung, -76.1% (active); in the assay on HOP-92 NSCLC it was 55.7%. The growth in the assay with NCI-H522 lung was 65.2%; in the assay on A549/ATCC NSCLC, 45.5%; in the assay on 786-0 renal it was 86.3%; in the assay on COLO 205 colon it was -49.7% (active); in the assay with DU-145 prostate, 35.7%; with K-562 leukemia it was 0.584% (active). In addition, the growth with MALME-3M melanoma is 32.7%; with MDA-MB-231 breast, 58.1%; with SF-268 CNS, 84.3%; with SF-295 CNS it was 9.59% (active); in the assay on SF-539 CNS it was 80.9%; in the assay with UACC-257 melanoma it was 84.7%. Also, the growth in the assay with M14 melanoma is 64.1%.
For `CC[N+](CC)(CCCC(C)[N+]1(Cc2ccccc2)C(C)=CC=C1C)Cc1ccccc1` (stereo not drawn), the growth is 72.3% in the assay on NCI-H23 lung; 81.2% in the assay with NCI-H226 lung; 96.7% in the assay with NCI-H322M lung; 98.1% in the assay with HOP-62 NSCLC; 97% in the assay on NCI-H460 lung; 55.3% in the assay on HOP-92 NSCLC. In addition, the growth with NCI-H522 lung is 75%; with A549/ATCC NSCLC, 100%; with 786-0 renal it was 99.5%; in the assay on COLO 205 colon, 67.9%; in the assay on DU-145 prostate, 101%; in the assay on K-562 leukemia it was 54.6%. Besides, the growth is 87.8% with MALME-3M melanoma; 78.6% with MDA-MB-231 breast; 98.9% in the assay on SF-268 CNS; 97.8% with SF-295 CNS; 97.6% in the assay on SF-539 CNS; 84.2% with UACC-257 melanoma. Moreover, the growth with M14 melanoma was 66.5%.
For `CCN(CC)CCCC(C)Nc1cc(-c2cccc(OC(F)(F)F)c2)nc2ccc(N3CCCC3)cc12` (stereo not drawn), the growth in the assay with NCI-H23 lung was 57.9%; in the assay on NCI-H226 lung, 46.7%; with NCI-H322M lung, 17.7%; with HOP-62 NSCLC it was 23.3%; in the assay on NCI-H460 lung it was -4.02% (active); in the assay with HOP-92 NSCLC it was -5.67% (active). Further, the growth in the assay on NCI-H522 lung was 2.05% (active); in the assay with A549/ATCC NSCLC it was 10.7%; with 786-0 renal, -19.7% (active); with COLO 205 colon, -79% (active); with DU-145 prostate, 37%; in the assay with K-562 leukemia, -46.5% (active). For the same molecule, the growth with MALME-3M melanoma was -93% (active); with MDA-MB-231 breast, -50.3% (active); in the assay on SF-268 CNS, 26%; in the assay on SF-295 CNS, 28.3%; in the assay with SF-539 CNS it was -91.7% (active); in the assay on UACC-257 melanoma it was -81.1% (active). Moreover, the growth in the assay on M14 melanoma is -81.9% (active).
As for `COc1ccc(-c2nn(Cc3ccccc3)c3c2-c2oncc2CC3)cc1OC`, the growth is 105% in the assay on NCI-H23 lung; 131% in the assay on NCI-H226 lung; 112% in the assay on NCI-H322M lung; 120% in the assay with HOP-62 NSCLC; 95.6% in the assay with NCI-H460 lung; 49.4% in the assay on HOP-92 NSCLC. The growth is 98.9% with NCI-H522 lung; 96.8% in the assay on A549/ATCC NSCLC; 97.8% in the assay on 786-0 renal; 136% in the assay with COLO 205 colon; 97.4% with DU-145 prostate; 90.5% in the assay on K-562 leukemia. Further, the growth in the assay with MALME-3M melanoma was 138%; in the assay with MDA-MB-231 breast, 77.8%; in the assay with SF-268 CNS it was 104%; in the assay with SF-295 CNS, 96.5%; in the assay with SF-539 CNS it was 93.3%; in the assay with UACC-257 melanoma, 89.9%.
